# High-throughput results from PubChem.
# An excerpt weighted towards active compounds, which were near 19% of everything screened.
# DT40 TDP1 CPT – DT40-hTDP1 cell growth loss with CPT | chicken DT40 Tdp1-/-;hTDP1 cells + 20 nM CPT, ATP luminescence, 48 h | Potency, µM (titrated, usually from 46.2 µM), without a hit: top-dose activity change, negative = growth inhibition, most hits filed as inhibitors | actives 12% (n = 420,000); note: potency is the fitted concentration of half-maximal effect; % is set by controls: 0 for no effect and ±100 for the full control effect; nearly all actives have a fitted effect of over 55% in size
#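 Cell growth measured by CellTiter-Glo luminescence after a minimum 48 h, 37 C compound exposure with 20 nM CPT in Tdp1-knockout DT40 cells stably expressing hTDP1, seeded 400/well; qHTS titration format.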
# IL1B secr inh – blocks inflammasome-driven IL-1 beta release | activity change, % at 57.5 µM | AID 743279 | actives 4.7% (n = 360,000) | THP-1 LPS/ATP IL-1B secretion, AlphaLISA, 16 h; active compounds read low; in the data active = activity change below about -50%; inconclusive = mostly about -30% to -49%; note: % is set by controls: 0 for no effect and ±100 for the full control effect
#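 Secreted IL-1B measured by AlphaLISA bead assay after 16 h compound exposure of THP-1 cells; compounds (final up to 57.5 uM) added 1 h before LPS (250 ng/mL) and ATP (1.25 mM) stimulation; lower signal means less secretion.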
# HepG2 tox – kills HepG2 cells in TGF-b inhibitor counter-screen. HepG2 CAGA-GFP viability, ATP luminescence, 18 h. Potency, µM (doses to about 46.1 µM), for inactives: top-dose activity change, negative = cytotoxicity, usual class: cytotoxic. actives 0.76% (n = 410,000). AID 588856; note: potency is the fitted concentration of half-maximal effect
#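 HepG2 CAGA-GFP cells (1000/well, DMEM with 1% FBS) received compound, then TGF-beta at 500 pg/mL final, and were incubated 18 hours at 37 degrees C. Viability was read by CellTiter-Glo luminescence. Media-only wells were set as complete cell-killing and DMSO as no toxicity.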
# DT40 TDP1 no CPT – qHTS for Inhibitors of human tyrosyl-DNA phosphodiesterase 1 (TDP1): qHTS in cells in absence of CPT. AID 686978, 2013. Potency, µM (doses to about 46.2 µM), without a hit: at the top dose activity change, negative = growth inhibition, usual class: inhibitors. actives 15% (n = 420,000). DT40 Tdp1-/- hTDP1 cells, no CPT, ATP luminescence, 48 h; note: potency is the fitted concentration of half-maximal effect; % is set by controls: 0 for no effect and ±100 for the full control effect; nearly all actives have a fitted effect of over 55% in size
#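 Chicken DT40 Tdp1-/- cells stably complemented with human TDP1 were seeded at 400 cells/well with DMSO in place of 20 nM camptothecin. After compound pinning, cells grew at least 48 hr at 37 °C; viability read by CellTiter-Glo luminescence.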
# TGFb SMAD3 inh – TGF-b pathway inhibition. HepG2 CAGA-GFP TGF-b/SMAD3 reporter, GFP fluorescence, 18 h; TGF-beta stimulated, 500 pg/mL final. Potency, µM (titrated, usually from 46.1 µM), without a hit: at the top dose activity, negative = inhibition, hits mostly inhibitors. actives 1.2% (n = 410,000). AID 588855; note: potency is the fitted concentration of half-maximal effect; % is set by controls: 0 for no effect and ±100 for the full control effect; nearly all actives have a fitted effect of over 65% in size
#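 Using HEPG2 CAGA-GFP reporter cells at 1000 cells/well, we pinned test compounds, stimulated with recombinant TGF-beta (500 pg/mL final) and measured total well GFP after 18 h.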
# TDP1 inh – TDP1 (human) enzyme inhibition; AID 485290; Q9NUW8; actives 0.28% (n = 350,000); Potency, µM (series often up to 130 µM), for the others: at the top dose activity change, negative = inhibition, hits mostly inhibitors; recombinant TDP1, AlphaScreen DNA substrate cleavage; note: potency is the fitted concentration of half-maximal effect; % is set by controls: 0 for no effect and ±100 for the full control effect; nearly all actives have a fitted effect of over 40% in size
# Target sequence (Q9NUW8 whole entry, looked up): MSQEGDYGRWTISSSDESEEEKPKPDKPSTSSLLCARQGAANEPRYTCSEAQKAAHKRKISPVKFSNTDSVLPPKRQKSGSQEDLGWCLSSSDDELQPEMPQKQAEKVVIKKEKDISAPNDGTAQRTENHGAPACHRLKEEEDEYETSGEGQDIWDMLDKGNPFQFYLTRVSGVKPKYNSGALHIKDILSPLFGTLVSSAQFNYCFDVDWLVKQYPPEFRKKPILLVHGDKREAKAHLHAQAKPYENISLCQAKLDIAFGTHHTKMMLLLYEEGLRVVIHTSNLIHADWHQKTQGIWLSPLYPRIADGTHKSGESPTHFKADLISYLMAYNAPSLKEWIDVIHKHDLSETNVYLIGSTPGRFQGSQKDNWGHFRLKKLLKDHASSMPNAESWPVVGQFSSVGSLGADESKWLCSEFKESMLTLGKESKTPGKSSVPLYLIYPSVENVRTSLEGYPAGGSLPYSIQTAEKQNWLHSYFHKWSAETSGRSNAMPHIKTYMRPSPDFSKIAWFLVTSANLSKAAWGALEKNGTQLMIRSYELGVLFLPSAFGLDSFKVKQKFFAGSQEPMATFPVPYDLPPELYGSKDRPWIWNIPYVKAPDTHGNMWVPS
#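 Recombinant E. coli-expressed Tdp1 (1 nM) preincubated with compound 15 min at RT, then 5'-biotin/3'-phosphotyrosine-FITC DNA substrate (15 nM) added for 5 min. AlphaScreen beads (10 ug/ml) added, 10 min RT; tyrosine-FITC cleavage read as signal loss.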
# * hit, by the source's call; ? = inconclusive; / = not tested or not shown; [ ] = another dose, or the depositor's remark. Unless noted, calls come from the whole dose curve; as a rule, active = well fitted curve in the direction sought with a large enough effect; inconclusive = small, poorly fitted or top-dose-only effect, or another doubt; inactive = no such curve, though single readings can be large; an effect the other way counts as inactive or inconclusive.
SMILES,DT40 TDP1 CPT,IL1B secr inh,HepG2 tox,DT40 TDP1 no CPT,TGFb SMAD3 inh,TDP1 inh
O=C(N/N=C/c1ccc(-c2ccc([N+](=O)[O-])cc2)o1)c1cccnc1,1%,-11,1%,-22%,-19%,-14%
C[C@@H]1CN([C@@H](C)CO)S(=O)(=O)c2ccc(Br)cc2O[C@@H]1CN(C)S(=O)(=O)c1cn(C)cn1,18%,4,6%,-20%,8%,/
CC(C)C[C@H]1CN(CCCC[C@H]2CNC(=O)C(=O)N2CCc2ccc(O)cc2)C(=O)C(=O)N1CCc1ccc(O)cc1,4%,0,/,-17%,/,/
CC(CN1CCOCC1)OC(=O)c1ccc(Br)cc1 (centres undefined),0.92µM*,31,-60%,0.65µM*,?,4%
CC(=O)c1cccc(NC(=O)c2cccc3c(-c4cccc(C(N)=O)c4)coc23)c1,9.2µM*,0,-5%,12µM*,-5%,/
COc1ccc(-c2cc(C(=O)OCC(=O)Nc3cc(C)on3)c3ccccc3n2)cc1OC,-12%,5,1%,-18%,-4%,4%
Cc1nn(-c2ccccc2)c(N)c1N=Nc1ccc(Cl)cc1,?,-76*,-32%,?,?,3%
CCOc1ccc(CNC(=O)c2ccc(NC(=O)N3CCCCc4ccccc43)cc2)cc1,?,/,0%,?,2%,6%
Cc1cc(C(=O)CSc2ncccn2)c(C)n1-c1cccc(F)c1,-7%,-3,-2%,?,0%,-3%
Cc1ccc(S(=O)(=O)N2CCN(C(=O)CSc3ncn[nH]3)CC2)cc1,-7%,0,27%,-17%,-2%,1%
Cc1ccc(O)c(-c2cc(C(=O)Nc3ccc(S(=O)(=O)N4CC(C)OC(C)C4)cc3)[nH]n2)c1 (centres undefined),26µM*,-74*,-32%,23µM*,0%,6%
Cc1cnc(C(=O)OCC(=O)N2CCc3ccccc3C2)cn1,0%,4,-10%,-3%,0%,4%
O=C(CCCN1C(=O)/C(=C/c2ccco2)SC1=S)Nc1cccc(C(=O)O)c1,12%,11,10%,6%,-2%,/
COc1ccc(C(=O)/C=C/c2ccc(OC)c(O)c2)c(F)c1,?,-104*,-50%,16µM*,?,-1%
COC(=O)C(=Cc1ccncc1)c1cccc2ccccc12,6.5µM*,0,-15%,13µM*,-20%,/
O=C(O)CCCCCN1C(=O)/C(=C/c2ccncc2)SC1=S,23µM*,-98*,-5%,23µM*,-1%,-3%
COc1cc(/C=C(/Sc2nnc(-c3ccc(F)cc3)o2)C(=O)O)ccc1OC(F)F,?,-12,-9%,?,2%,11%
Cc1ccc(C)c(N2CCN(C(=O)C3CCN(S(=O)(=O)c4ccc5[nH]c(=O)oc5c4)CC3)CC2)c1,23µM*,/,-3%,26µM*,?,14%
O/C(=C\c1nc2ccccc2[nH]1)c1cccs1,?,?,1%,?,-1%,6%
Cc1ccc2c(Cl)c(C(=O)N/N=C/c3cccn3C)sc2c1,8.2µM*,2,6%,8.2µM*,-36%,4%
O=C(NNC(=S)Nc1ccccc1)c1ccc(O)cc1,-14%,-16,-17%,-1%,-7%,/
COc1ccccc1CCNC(=O)Cc1c(C)c2c(cc(C)c3c(C)coc32)oc1=O,?,/,-18%,?,15%,5%
COc1ccccc1N1C(=O)c2cccc3cccc(c23)C1=O,-22%,0,-27%,-14%,-13%,5%
NCCOc1ccccc1Cc1ccccc1,?,-62*,-19%,?,9%,0%
CC1(C)Cc2c(cnn2-c2ccc(F)cc2)C(NC(=O)CCN2CCCC2=O)C1 (centres undefined),18µM*,34,8%,?,14%,2%
